High-throughput results (PubChem)
This is a sample that favours compounds with a hit; in the whole collection about 2% have one here.
DAGLB inhibitor: DAGLB lipase inhibitors, primary screen, biochemical, fluorescence, HTS; Diacylglycerol lipase-beta (Homo sapiens), Q8NCG7; HEK293T DAGLB membrane lysate, EnzChek fluorogenic substrate; inhibition, % at 5.17 µM; 340,000 compounds, 0.059% hits; AID 504411, 2011; in the data active = inhibition above about 34%
Target sequence (Q8NCG7 whole entry, looked up): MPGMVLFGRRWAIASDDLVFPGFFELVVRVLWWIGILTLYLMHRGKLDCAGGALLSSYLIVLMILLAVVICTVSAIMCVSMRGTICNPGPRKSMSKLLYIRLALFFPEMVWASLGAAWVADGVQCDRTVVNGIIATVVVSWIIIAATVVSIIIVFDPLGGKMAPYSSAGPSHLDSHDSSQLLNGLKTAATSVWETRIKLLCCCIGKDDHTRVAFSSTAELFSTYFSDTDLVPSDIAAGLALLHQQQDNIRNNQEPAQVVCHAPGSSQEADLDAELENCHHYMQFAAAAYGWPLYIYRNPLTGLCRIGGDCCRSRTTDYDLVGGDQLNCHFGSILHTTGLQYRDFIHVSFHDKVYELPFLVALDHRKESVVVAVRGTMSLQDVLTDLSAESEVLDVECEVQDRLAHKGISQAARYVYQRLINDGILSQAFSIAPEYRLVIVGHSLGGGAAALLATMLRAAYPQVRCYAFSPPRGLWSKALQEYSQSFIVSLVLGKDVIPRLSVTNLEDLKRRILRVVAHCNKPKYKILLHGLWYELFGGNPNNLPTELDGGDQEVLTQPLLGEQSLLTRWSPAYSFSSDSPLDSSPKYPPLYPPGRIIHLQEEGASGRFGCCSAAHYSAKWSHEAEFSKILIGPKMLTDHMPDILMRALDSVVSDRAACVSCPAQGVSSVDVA
ARNT-TACC3 inh: disruptors of ARNT/TACC3 protein interaction, primary screen, biochemical, AlphaScreen, single concentration. 390,000 compounds, 0.66% hits. AlphaScreen His-ARNT PAS-B/GST-TACC3 binding, luminescence; TACC3 fragment carries E629A point mutation. AID 623870, 2012. Transforming acidic coiled-coil-containing protein 3 (Homo sapiens), Q9Y6A5. inhibition, % at 9.99 µM;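 active = mean inhibition of replicates at least 50% and at least half of replicates each reaching 50%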
NadD inh: inhibitors of S. aureus NadD, primary screen, biochemical, colorimetric, uHTS; 360,000 compounds, 0.78% hits; purified NadD enzyme, colorimetric absorbance read-out; Nicotinate-nucleotide adenylyltransferase NadD (Staphylococcus aureus N315); AID 602399, 2012; inhibition, % at 20 µM; in the data active = inhibition above about 26%
HGIII-sPLA2 inh: human group III sPLA2 inhibitors, primary screen, biochemical, QFRET, BODIPY PC-A2 liposome substrate | Group 3 secretory phospholipase A2 (Homo sapiens), Q9NZ20 | QFRET BODIPY PC-A2 liposome hydrolysis, fluorescence | inhibition, % at 12.2 µM | 370,000 compounds, 0.56% hits | AID 743126, 2013;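 active = inhibition above mean plus 3 SD of compounds lying within the high and low control bounds, cut at about 19% in these data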
Neddyl block: inhibitors of cullin neddylation, primary screen, biochemical, TR-FRET, uHTS, NAE and Ubc12; NEDD8-conjugating enzyme Ubc12 (Homo sapiens) + NEDD8-activating enzyme E1 regulatory …; inhibition, % at 25 µM; 360,000 compounds, 0.58% hits; AID 651699, 2012; in the data active = inhibition above about 36%
NadD conf: inhibitors of S. aureus NadD, confirmation, biochemical, colorimetric, single concentration. AID 624309, 2012. 2,000 compounds, 13% hits. purified S. aureus NadD, colorimetric enzyme assay. inhibition, % at 20 µM. shares compounds with NadD inh; in the data active = inhibition mostly above about 42%, no sharp cut-off; inactive = mostly below about 42%
A number is an active result; – = inactive; · = not tested or not shown.

SMILES | DAGLB inhibitor | ARNT-TACC3 inh | NadD inh | HGIII-sPLA2 inh | Neddyl block | NadD conf
CS(=O)(=O)c1ccccc1-c1nnc(NC(=O)c2ccc(S(=O)(=O)N3CCCC3)cc2)o1 | – | – | – | – | – | ·
O=C1N/C(=C/c2cccn2-c2ccc(F)cc2)C(=O)N1Cc1ccccc1 | – | – | – | – | · | ·
CC1CCN(S(=O)(=O)c2ccc(C(=O)Nc3ccccc3-c3nc4ccccc4[nH]3)cc2)CC1 | – | – | 29 | – | · | –
CC1(C)CC(=O)c2c(nc(SCC(=O)Nc3nsc(-c4ccccc4)n3)c(C#N)c2-c2ccccc2)C1 | – | – | 39 | – | – | –
O=C(C[C@H]1CC[C@H](NC(=O)c2cccc(F)c2)[C@H](CO)O1)NCCN1CCCC1 | · | – | · | · | · | ·
CC[C@]12c3[nH]c4cc(-c5ccco5)ccc4c3CCN1C(=O)[C@@H](CC(=O)NCC13CC4CC(CC(C4)C1)C3)C[C@@H]2C(=O)N1CCN(C(=O)c2ccco2)CC1 | – | – | 40 | – | · | –
CCN(CC)c1ccc(NC(=O)Cn2c(C(C)NC(=O)c3ccc(C)cc3)nc3ccccc32)cc1 (configuration not stated) | – | – | 34 | – | – | –
COc1cc(NC(=O)c2ccno2)cc(C(=O)Nc2cccc(C(F)(F)F)c2)c1 | – | – | – | – | – | ·
Cc1ccc(-c2nnc(SCC(=O)N/N=C/c3c(C)nn(-c4ccccc4)c3C)n2-c2ccc(C)cc2)cc1 | – | – | 30 | – | – | –
Cc1ccc(N2C(=O)C3N=NN(CC(=O)N4N=C(c5ccccc5)CC4c4ccccc4)C3C2=O)cc1 (configuration not stated) | – | – | 43 | – | – | –
COc1ccc(OC)c(Nc2nc(-c3sc(NC(=O)C(C)(C)C)nc3C)cs2)c1 | – | – | – | – | – | ·
N#CC1=C(S)N(c2ccccc2)C(c2ccc(-c3cccc(Cl)c3)o2)NC1=O (configuration not stated) | – | – | 42 | – | – | –
COc1ccc(S(=O)(=O)N(C)C[C@@H]2OCCCC[C@H](C)Oc3ccc(NC(=O)Nc4c(C)noc4C)cc3C(=O)N([C@@H](C)CO)C[C@@H]2C)cc1 | · | – | · | · | · | ·
Cc1cc2cc(CNS(=O)(=O)c3ccc4ccccc4c3)ccc2n1C | – | – | 35 | – | – | –
CCCNC(=O)N(C)C[C@H]1Oc2ncc(-c3ccncc3)cc2C(=O)N([C@H](C)CO)C[C@H]1C | · | – | · | · | · | ·
CNC(=O)C[C@@H]1CC[C@H]2[C@@H](COC[C@H](O)CN2C(=O)c2ccccn2)O1 | · | – | · | · | · | ·
C=CC#CC[N+]1(CC#Cc2ccccc2)CCOCC1 | – | – | 44 | – | – | –
O=C1NC[C@H](Cc2ccc(O)cc2)N(C[C@@H]2CCCN2C[C@H](Cc2ccccc2)N2C[C@H](Cc3ccc(O)cc3)N(CC3CCCCCC3)C(=O)C2=O)C1=O | · | · | 39 | – | – | –
CCCCOc1ccc(S(=O)(=O)N2CCCCC2)cc1 | – | – | – | – | – | ·
O=C(O)c1ccc(N=Nc2c(O)[nH]c3ccc(Br)cc23)cc1 | – | · | – | – | – | ·
Cn1c(N)c(C(=O)COC(=O)c2cc(-c3ccco3)nc3ccccc23)c(=O)n(C)c1=O | – | – | 59 | – | – | 74
COc1ccc(-c2cc(C#N)nc(N3CCNCC3)n2)cc1 | – | – | 45 | – | – | –
O=C(C[C@@H]1C[C@H]2c3cc(NC(=O)NC4CCCCC4)ccc3O[C@H]2[C@H](CO)O1)NCc1cccnc1 | · | – | · | · | · | ·
O=C(CNC(=O)C1COc2ccccc2O1)N/N=C\c1cccc(O)c1 (configuration not stated) | – | – | – | – | – | ·
CCC(=O)N(C)C[C@H]1Oc2cc(C#CC3CCCC3)ccc2S(=O)(=O)N([C@@H](C)CO)C[C@H]1C | · | – | · | · | · | ·
SMILES | DAGLB inhibitor | ARNT-TACC3 inh | NadD inh | HGIII-sPLA2 inh | Neddyl block | NadD conf
Cc1ccccc1/C=N/Nc1nc2ccccc2[nH]1 | – | – | – | – | – | ·
CCC(=O)N(C)C[C@H]1Oc2cc(C#Cc3ccncc3)ccc2S(=O)(=O)N([C@H](C)CO)C[C@H]1C | · | – | · | · | · | ·
Cc1cccc(-c2ccc([C@@H]3[C@@H](CO)N4CCCCN(S(=O)(=O)c5cn(C)cn5)C[C@@H]34)cc2)c1 | · | – | · | · | · | ·
CCOc1cc(CNCc2ccccc2)ccc1OCC(=O)NC1CCCCC1 | – | · | – | – | – | ·
C[C@@H]1CN([C@@H](C)CO)C(=O)c2cc(NC(=O)CCC(F)(F)F)ccc2O[C@@H](C)CCCCO[C@@H]1CN(C)C(=O)Nc1ccc2c(c1)OCO2 | · | – | · | · | · | ·
CCOCCCNC(=O)C(NC(=O)CNC(C)=O)c1ccc(Cl)cc1 (configuration not stated) | – | – | – | – | – | ·
C[C@H](NC(=O)C[C@H]1CC[C@H](NC(=O)CN2CCOCC2)[C@H](CO)O1)c1ccccc1 | · | – | · | · | · | ·
CC(C)(C)NC(=O)C(c1ccc(-c2ccccc2)cc1)n1c(=O)c(-c2ccco2)nc2ccccc21 (configuration not stated) | · | · | · | – | – | ·
O=C1NC[C@H](Cc2ccccc2)N(C[C@H]2CCCN2C[C@H](Cc2ccccc2)N2C[C@H](Cc3ccc(O)cc3)N(CC3CCCCCC3)C(=O)C2=O)C1=O | – | – | 31 | – | – | 48
COC(=O)C1=C(C)N=C2SC(C)C(=O)N2C1/C=C/c1ccccc1OC (configuration not stated) | – | – | 29 | – | – | –
Nc1n[nH]c2ccccc12 | – | – | – | – | – | ·
C[C@@H](NC(=O)C[C@@H]1CC[C@H]2[C@@H](COC[C@H](O)CN2C(=O)Nc2cc(Cl)cc(Cl)c2)O1)c1ccccc1 | · | – | · | · | · | ·
CCOC(=O)C1=C(C)N(C[C@@H]2CC[C@@H](Cc3ccc(-c4ccccc4)cc3)O2)C(=O)NC1c1ccc(SCc2ccco2)c([N+](=O)[O-])c1 (some centres not stated) | – | – | 59 | – | – | –
O=C(C[C@@H]1CC[C@H]2[C@@H](COC[C@@H](O)CN2C(=O)c2ccncc2)O1)NC1Cc2ccccc2C1 | · | – | · | · | · | ·
COc1ccc(NC(=O)N[C@H]2CC[C@@H](CCn3cc(-c4ccccc4)nn3)O[C@H]2CO)cc1 | · | – | · | · | · | ·
CN(C)/C=C(\C=N\OCc1ccc(Cl)cc1Cl)C(=O)Nc1ccc(Cl)c(Cl)c1 | – | – | 29 | – | – | –
O=C(Cc1cc(=O)[nH][nH]1)N/N=C/C=C/c1ccccc1 | – | – | 34 | – | – | 64
C=C(C)CN(CC)c1nc(N)c2c(N)nc3c(c2c1C#N)CC(=O)N3C12CC3CC(CC(C3)C1)C2 | – | – | 35 | – | – | –
O=C(Nc1ccc(N2CCCC2)cc1)c1cc(Cl)ccc1Cl | – | – | 52 | – | – | –
